Test results from PubChem BioAssay (EPA / NIEHS).
Inconclusive results are not listed. Activity calls are given as the source filed them. How the source made its calls: active means hit-call score of the fitted dose curve at least 0.9, where 1 is the maximum; inconclusive means response in the unintended direction; inactive means score below 0.9.

What was measured:
[1] = TOX21_p53_BLA_p4_viability: Viability Assessment in the Tox21 HCT-116 p53 Agonism Beta-lactamase Assay, Phase 4 (AID 2283597);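 further: hits lower the luminescence signal meaning cytotoxicity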
In short: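 Following a 16 h exposure at 37C, the treated HCT116 wells were first read for the FRET ratio. They were then lysed with CellTiter-Glo, and ATP luminescence was recorded after 30 min at room temperature.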

[2] = TOX21_p53_BLA_p5_viability: Viability Assessment in the Tox21 HCT-116 p53 Agonism Beta-lactamase Assay, Phase 5 (AID 2283600)
In short: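 After the 460/530 nm beta-lactamase measurement, the wells received an ATP-detection luciferase reagent; signal was read 30 min later at RT. Compound treatment lasted 16 h on cells pre-incubated 5 h post-seeding.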

[3] = target: Cellular tumor antigen p53 (Homo sapiens) (UniProt P04637); assay: TOX21_p53_BLA_p4_ratio: Tox21 HCT-116 p53 Agonism Beta-lactamase Assay, Ratio, Phase 4 (AID 2283601)
Cellular tumor antigen p53 (Homo sapiens), sequence (P04637 whole entry, looked up): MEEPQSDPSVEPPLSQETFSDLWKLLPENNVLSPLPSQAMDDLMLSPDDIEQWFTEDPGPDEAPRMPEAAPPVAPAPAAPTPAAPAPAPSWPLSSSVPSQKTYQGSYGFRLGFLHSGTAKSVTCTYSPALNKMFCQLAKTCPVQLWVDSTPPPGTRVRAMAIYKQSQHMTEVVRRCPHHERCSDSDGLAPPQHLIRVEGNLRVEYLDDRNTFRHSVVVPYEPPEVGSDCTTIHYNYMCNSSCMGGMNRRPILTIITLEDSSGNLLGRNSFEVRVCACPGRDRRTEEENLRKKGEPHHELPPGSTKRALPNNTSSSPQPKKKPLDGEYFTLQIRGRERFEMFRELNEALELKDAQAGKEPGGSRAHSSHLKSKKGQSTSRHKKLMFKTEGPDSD
In short: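 Signal is the blue/green (460nm/530nm) ratio of cleaved versus uncleaved CCF4-AM substrate, read after 2 h substrate loading. Cells were HCT116 carrying the p53-responsive beta-lactamase reporter, dosed 16 h at 37C, 5% CO2; CellTiter-Glo measured in parallel.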

[4] = Tanguay_ZF_120hpf_MORT_legacy: (Legacy) Oregon State University Tanguay Lab 120 Hour Post-fertilization zebrafish Assay for Mortality (AID 2283633);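 on AC50: fitted as increase in binary mortality versus DMSO negative control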
In short: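 Static waterborne exposure from 6 to 120 hpf at 28C of single dechorionated wild-type (5D) embryos per well, 0.64% DMSO final. Death recorded present/absent by brightfield at 24 and 120 hpf.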

[5] = Tanguay_ZF_120hpf_YSE_legacy: (Legacy) Oregon State University Tanguay Lab 120 Hour Post-fertilization zebrafish Assay for Yolk Sac Edema (AID 2283634);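 on AC50: actives raise the incidence of yolk sac edema above the DMSO baseline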
In short: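 Presence or absence of yolk sac edema was recorded at 120 hpf in surviving larvae. These were wild-type Tropical 5D embryos, chorion removed at 4 hpf, held in static exposure at 28C from 6 hpf with 0.64% DMSO vehicle.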

[6] = Tanguay_ZF_120hpf_AXIS_legacy: (Legacy) Oregon State University Tanguay Lab 120 Hour Post-fertilization zebrafish Assay for Body Axis Malformation (AID 2283635);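 on AC50: potency for an increased fraction of larvae scored with body axis malformation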
In short: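 Binary scoring of axis defects at 120 hpf under brightfield, fitted positive versus DMSO. Tropical 5D embryos, chorion removed by pronase at 4 hpf, were singly exposed in sealed, dark plates at 28C from 6 hpf; DMSO 0.64% final.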

[7] = Tanguay_ZF_120hpf_EYE_legacy: (Legacy) Oregon State University Tanguay Lab 120 Hour Post-fertilization zebrafish Assay for Eye Malformation (AID 2283636)
In short: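 Read-out is binary presence or absence of eye malformation, scored by brightfield microscopy at 120 hpf. Single larvae were exposed from 6 hpf in embryo medium containing 0.64% DMSO, with DMSO as baseline.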

[8] = Tanguay_ZF_120hpf_SNOU_legacy: (Legacy) Oregon State University Tanguay Lab 120 Hour Post-fertilization zebrafish Assay for Snout Malformation (AID 2283637)
In short: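 Snout malformation read as a yes/no call on brightfield images of 120 hpf larvae (Tropical 5D strain). Static exposure began at 6 hpf on dechorionated embryos in 0.64% DMSO, with gain of signal analysed versus DMSO controls.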

[9] = Tanguay_ZF_120hpf_JAW_legacy: (Legacy) Oregon State University Tanguay Lab 120 Hour Post-fertilization zebrafish Assay for Jaw Malformation (AID 2283638);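 on AC50: active means more embryos with jaw malformation than DMSO controls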
In short: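 Binary jaw-malformation call at 120 hpf by brightfield microscopy. Embryos (Tropical 5D strain, chorion removed at 4 hpf) were dosed statically at 6 hpf, one per well, at 28C with 0.64% DMSO. Embryos that died were not scored.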

[10] = Tanguay_ZF_120hpf_OTIC_legacy: (Legacy) Oregon State University Tanguay Lab 120 Hour Post-fertilization zebrafish Assay for Otic Vesicle Malformation (AID 2283639)
In short: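 Tropical 5D wild-type zebrafish embryos statically exposed in 0.64% DMSO at 28C until 120 hpf; 5uM trimethyltin chloride as positive control. Otic vesicle malformation scored present/absent by brightfield; dead embryos not scored; gain fitted versus DMSO.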

Measured: AC50

CCCCC(CC)C(=O)OCCOCCOCCOC(=O)C(CC)CCCC (stereo not given)
inactive: all assays above

CCn1nc(C)c2c1C(=O)NCC(c1ccc(O)cc1)=N2
not listed: [1] | [2] | [5]
inactive: all other assays above

CCCCCCCC1CCC(=O)O1 (stereo not given)
active: [5] 25.9 µM | [8] 31.9 µM | [9] 40.3 µM
inactive: [4] | [6] | [7]

CCc1ccc(O)c(C(C)(C)C)c1
active: [1] 79.1 µM | [3] 53.1 µM
not listed: [6]
inactive: all other assays above

CCCCCCCCCCCCCCO
inactive: all assays above

OCCOCCOCCO
not listed: [2] | [8]
inactive: all other assays above

Cn1c(=O)c2[nH]cnc2n(C)c1=O
inactive: all assays above

CC(C)c1nnc2ccc(-c3ocnc3-c3cc(F)ccc3F)cn12
inactive: [1] | [4] | [5] | [7] | [8] | [10]

O=C(O)c1cccc(C[C@@H]2COc3ccc(OCc4nc5cc(F)ccc5s4)cc3[C@@H]2O)c1
inactive: [1] | [3] | [7] | [10]
active: [4] 26 µM | [5] 5.39 µM | [6] 5.78 µM | [8] 3.99 µM | [9] 9.13 µM

O=C(O)c1ccc2c(c1)nc(C(=O)NC1CCN(C3CC3)CC1)n2Cc1cc(-c2ccc(Cl)s2)on1
not listed: [1] | [7] | [10]
inactive: all other assays above

CCCCCCCCCCCCCCCCOS(=O)(=O)O
active: [1] 36.5 µM
inactive: all other assays above

CCOc1ccc2[nH]cc(C(=O)NCc3ccccc3)c(=O)c2n1
not listed: [1] | [2] | [3]
inactive: all other assays above

NC(=O)N(O)[C@@H]1COc2cc(OCc3ccccc3)ccc21
inactive: [4] | [5] | [7] | [8] | [9] | [10]

COS(C)(=O)=O
not listed: [1] | [2] | [3]
inactive: all other assays above

COc1cc(C(C)C)c2c(c1)S(=O)(=O)N(COc1cc(=O)n3cccc(OCCN4CCCCC4)c3n1)C2=O
active: [6] 32.4 µM | [8] 24.6 µM | [10] 15.3 µM
inactive: [4] | [5] | [7] | [9]

O=C(O)c1cccc(C(=O)O)c1
not listed: [1] | [2] | [3]
inactive: all other assays above

OC[C@H]1O[C@@](CO)(O[C@H]2O[C@H](CO)[C@@H](O)[C@H](O)[C@H]2O)[C@@H](O)[C@@H]1O
not listed: [1] | [2] | [3]
inactive: all other assays above

CC(C)CC(C)O (stereo not given)
not listed: [1] | [2] | [3]
inactive: all other assays above

O=C(NO)C1(NS(=O)(=O)c2ccc(Oc3ccc(F)cc3)cc2)CCOCC1
not listed: [1] | [2] | [3]
inactive: all other assays above

Cn1cc[nH]c1=S
inactive: [4] | [7] | [8] | [9] | [10]

CCN(CC)C(=S)SSC(=S)N(CC)CC
active: [5] 0.425 µM | [6] 0.36 µM | [7] 1.4 µM | [8] 1.4 µM | [9] 1.24 µM
inactive: [4] | [10]

C=CCc1cc(S(=O)(=O)c2ccc(O)c(CC=C)c2)ccc1O
not listed: [1] | [2] | [3]
inactive: all other assays above

CCCC(CCC)C(=O)O
not listed: [1] | [2] | [3]
inactive: all other assays above

CCCOc1ccc(S(=O)(=O)N2CCN(CC)CC2)cc1-c1nc2c(CC)n(Cc3ccccn3)nc2c(=O)[nH]1
not listed: [1] | [2] | [3]
inactive: all other assays above

O=c1[nH]cnc2c1ncn2[C@H]1CC[C@@H](CO)O1
not listed: [1] | [2] | [3]
inactive: all other assays above

CC[C@H](C)C(=O)O[C@H]1C[C@H](O)C=C2C=C[C@H](C)[C@H](CC[C@@H](O)C[C@@H](O)CC(=O)O)[C@H]21
inactive: [5] | [6] | [7] | [8] | [9] | [10]

CC(C)C(=O)Nc1ccc([N+](=O)[O-])c(C(F)(F)F)c1
not listed: [1] | [2] | [3]
inactive: all other assays above
